From PubChem
ROC1-CUL1 inh – blocks human RBX1-Cullin-1 di-ubiquitin formation; P62877+Q13616; in vitro K48 di-Ub FRET, acceptor:donor ratio, 45 min; inhibition, % at 10 µM; 140,000 compounds, 0.6% hits; AID 1347404; in the data active means inhibition above about 25%
Target sequence (P62877 whole entry, looked up): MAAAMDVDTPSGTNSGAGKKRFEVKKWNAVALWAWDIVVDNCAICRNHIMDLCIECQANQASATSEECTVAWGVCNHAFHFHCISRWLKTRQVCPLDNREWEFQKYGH
Target sequence (Q13616 whole entry, looked up): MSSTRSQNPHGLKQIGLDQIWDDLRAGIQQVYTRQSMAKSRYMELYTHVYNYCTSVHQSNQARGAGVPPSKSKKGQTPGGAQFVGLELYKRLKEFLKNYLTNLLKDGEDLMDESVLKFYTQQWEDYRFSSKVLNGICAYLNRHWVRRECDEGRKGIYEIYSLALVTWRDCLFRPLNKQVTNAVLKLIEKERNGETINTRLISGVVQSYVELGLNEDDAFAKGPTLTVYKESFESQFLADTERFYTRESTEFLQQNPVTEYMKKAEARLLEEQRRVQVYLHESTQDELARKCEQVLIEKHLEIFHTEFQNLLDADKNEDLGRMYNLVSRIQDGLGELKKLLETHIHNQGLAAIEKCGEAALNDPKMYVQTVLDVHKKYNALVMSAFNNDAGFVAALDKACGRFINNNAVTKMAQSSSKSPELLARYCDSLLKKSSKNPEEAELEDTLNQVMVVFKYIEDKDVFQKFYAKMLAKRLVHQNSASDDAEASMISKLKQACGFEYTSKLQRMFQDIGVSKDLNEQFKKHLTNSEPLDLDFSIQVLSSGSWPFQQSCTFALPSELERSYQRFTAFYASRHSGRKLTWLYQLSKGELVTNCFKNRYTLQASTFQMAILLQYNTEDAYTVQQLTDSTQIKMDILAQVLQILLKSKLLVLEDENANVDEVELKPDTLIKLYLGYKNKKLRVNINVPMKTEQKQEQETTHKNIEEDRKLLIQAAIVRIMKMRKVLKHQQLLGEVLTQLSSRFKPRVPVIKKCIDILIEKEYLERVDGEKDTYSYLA
Starred values were filed as active, the others as inactive. The entries come from a sample that favours hits as a whole.

For CC(C)CCNC(=O)c1ccc(Cl)cc1 the results were ROC1-CUL1 inh 5.
For O=C1O[C@@H]2CN(Cc3cccnc3)C[C@@H]2N1CCCc1ccc(F)cc1 the results were ROC1-CUL1 inh -3.
For Oc1ccc(NCc2ccccc2OCc2ccccc2)cc1 the results were ROC1-CUL1 inh 6.
`Cc1cc2c(n1Cc1ccccc1)C(=O)c1ccccc1-2` gave ROC1-CUL1 inh 7.
Screening O=C1c2ccccc2COC12OCc1ccccc12 (centres undefined) returned ROC1-CUL1 inh -8.
`CC1Oc2ccccc2C=C1/C=C1\SC(N2CCOCC2)=NC1=O` (centres undefined) gave ROC1-CUL1 inh 11.
`O=c1c2ccccc2nc2c3ccccc3c(N/N=C/c3c[nH]c4ccccc34)nn12` gave ROC1-CUL1 inh 6.
`O=C(O)c1ccccc1-c1c2cc(Cl)c(=O)cc-2oc2c1CC(Cl)C(O)=C2` (centres undefined) gave ROC1-CUL1 inh 129*.
`O=C1NN(c2ccccc2)C(=O)/C1=C/c1cc(Cl)cc(Cl)c1OCCCOc1ccc(Cl)cc1` gave ROC1-CUL1 inh 11.
`O=C1NC(=Nc2cccc(C(F)(F)F)c2)S/C1=C\c1cc(O)c(O)c(Br)c1` gave ROC1-CUL1 inh 30*.
For COc1ccccc1NS(=O)(=O)c1ccccc1C the results were ROC1-CUL1 inh -12.
Screening COc1ccc(OCC(=O)Oc2cc(C)ccc2C)cc1 returned ROC1-CUL1 inh 1.
Screening COc1ccccc1C1NCCS1 (centres undefined) returned ROC1-CUL1 inh 33*.
Screening Cc1ccc(NS(=O)(=O)c2ccc(NC(=O)c3ccc(Cl)cc3Cl)cc2)c(C)c1 returned ROC1-CUL1 inh 5.
Screening CN(C)c1cc(N/N=C/c2ccc(OCc3ccc(F)cc3)cc2)nc(N(C)C)n1 returned ROC1-CUL1 inh -5.
`COC(=O)C1C(=N)OC2=C(C(=O)CC(C)(C)C2)C1c1ccccc1` (centres undefined) gave ROC1-CUL1 inh -10.
For O=C(CSC1=N/C(=C/c2ccco2)C(=O)N1c1ccccc1)Nc1ccccc1C(F)(F)F the results were ROC1-CUL1 inh 3.
For O=C1NN(c2cccc(Cl)c2)C(=O)/C1=C/c1ccc(O)cc1 the results were ROC1-CUL1 inh 11.
Screening O=C1c2ccccc2C(=O)C1C(c1ccc(F)cc1)c1ccc(F)cc1 returned ROC1-CUL1 inh 13.
For C[S+]1CCC(OC(c2ccccc2)c2ccccc2)CC1 (centres undefined) the results were ROC1-CUL1 inh -4.
`COc1ccc(-c2cc(-c3ccccc3)nc3sc(C(C)=O)c(N)c23)cc1` gave ROC1-CUL1 inh -8.
For NC1=NC(=O)/C(=C/c2cn(Cc3cccc4ccccc34)c3ccccc23)S1 the results were ROC1-CUL1 inh -5.
Screening COc1ccc(C(C)OC2CC(=O)CC3C(=O)c4cccc(O)c4C(=O)C23)cc1 (centres undefined) returned ROC1-CUL1 inh 2.
For CCCCNC(=O)N1CCN(Cc2ccccc2)CC1 the results were ROC1-CUL1 inh 10.
`CC(C)(C)c1ccc(-c2n[nH]c(=S)n2-c2ccccc2)cc1` gave ROC1-CUL1 inh -5.
Screening CC(=O)c1c(C)cc2n1CCn1c(C)ccc1-2 returned ROC1-CUL1 inh -5.
`COC(=O)c1cccc(NC(=O)CSc2nnc(CNC(=O)c3ccc(OC)c(OC)c3)n2C)c1` gave ROC1-CUL1 inh 5.
Screening FC(F)(F)c1cc(-c2cccs2)nc2sc3c(=S)nc[nH]c3c12 returned ROC1-CUL1 inh 3.
`COC(=O)c1ccc(/C=C/C(=O)c2ccc3c(c2)OCCO3)cc1` gave ROC1-CUL1 inh -1.
`COc1cc(Cl)c(C)cc1NC(=O)CSc1ncc(S(=O)(=O)c2ccc(C(C)(C)C)cc2)c(=O)[nH]1` gave ROC1-CUL1 inh 53*.
Screening N=C1/C(=C/c2cccc(OC(=O)c3ccc(F)cc3)c2)C(=O)N=C2SC(c3cccs3)=NN12 returned ROC1-CUL1 inh 28*.
CCOc1cc(/C=C2\C(=O)N(c3cccc(C(=O)O)c3)N=C2C(F)(F)F)ccc1OCC(=O)Nc1ccccc1OC was read as ROC1-CUL1 inh 15.
Screening CCOC(=O)C1C(c2cc(OC)c(OC)c(OC)c2)NC(=O)N(C)C1(O)C(F)(F)F (centres undefined) returned ROC1-CUL1 inh 3.
`O=C1NN(c2cccc(Cl)c2)C(=O)/C1=C\c1ccc(F)cc1` gave ROC1-CUL1 inh 83*.
For CCN=C1CC=CC=C(C(=O)/C=C/c2cccc(Cl)c2)C1=O the results were ROC1-CUL1 inh 7.
CCc1ccccc1NC(=O)c1ccc([N+](=O)[O-])o1 was read as ROC1-CUL1 inh -12.
`O=c1/c(=C\c2cc3c(cc2[N+](=O)[O-])OCO3)sc2n1C(c1cccs1)C1=C(N=2)c2ccccc2CC1` (centres undefined) gave ROC1-CUL1 inh -7.
COc1cc(C(c2c(C)[nH][nH]c2=O)c2c(C)[nH][nH]c2=O)ccc1OC(=O)c1cccc(C)c1 was read as ROC1-CUL1 inh 9.
Cc1cccc(/C=C2/C(=N)N3N=C(c4ccccc4Cl)SC3=NC2=O)c1 was read as ROC1-CUL1 inh 5.
`COC(=O)[C@H]1C=C(c2ccccc2)S[C@]1(c1ccccc1)c1nc2ccccc2[nH]1` gave ROC1-CUL1 inh -2.
Clc1ccc(N/N=C/c2ccnc3ccccc23)nn1 was read as ROC1-CUL1 inh 0.
C=CCn1c(Sc2ncnc3c2cnn3-c2ccccc2)nnc1-c1ccncc1 was read as ROC1-CUL1 inh -1.
`CN1C(=O)C(=NC2CCCCC2)C2c3ccccc3C(=O)c3cccc1c32` (centres undefined) gave ROC1-CUL1 inh 11.
For C=CCOc1cccc(C(=O)NCc2nc(-c3ccccc3NC(=O)c3cc(C)oc3C)oc2C)c1 the results were ROC1-CUL1 inh -1.
For CCN=C1CC=CC=C(C(=O)/C=C/c2ccccc2OC)C1=O the results were ROC1-CUL1 inh 87*.
For COc1ccc(N(CC(=O)NCCSCc2ccccc2)S(C)(=O)=O)cc1OC the results were ROC1-CUL1 inh 17.
`C=C1C2(C(=O)Nc3ccc(C(=O)OCC)cc3)CCC(C2)C1(C)C` (centres undefined) gave ROC1-CUL1 inh -6.
O=C(O)c1ccc(Nc2nc(Cl)nc(Cl)n2)cc1-c1c2ccc(=O)cc-2oc2cc(O)ccc12 was read as ROC1-CUL1 inh 106*.
For Cc1ccc2c(c1)-c1c(c(C(=O)N3CCN(c4cc(C)ccc4C)CC3)nn1C)CS2 the results were ROC1-CUL1 inh 44*.
`O=C1NN(c2ccccc2)C(=O)/C1=C/c1ccccc1` gave ROC1-CUL1 inh 5.
`Cc1ccc(N2C(C#N)c3ccccc3OC2c2ccccc2O)cc1` (centres undefined) gave ROC1-CUL1 inh 1.
For Cc1cccc2c1OC(=O)C(C(c1ccc(Cl)cc1)C1C(=O)Oc3c(C)cccc3C1=O)C2=O (centres undefined) the results were ROC1-CUL1 inh 78*.
Cc1ccc(-n2c(-c3ccncc3)n[nH]c2=S)cc1 was read as ROC1-CUL1 inh 7.
O=C1S/C(=C\c2ccccc2C(F)(F)F)C(=O)N1c1ccc(Cl)cc1 was read as ROC1-CUL1 inh 11.
`Cc1noc(C)c1C(=O)NCc1cccc(Cl)c1` gave ROC1-CUL1 inh -8.
For O=C(N/N=C/c1cc([N+](=O)[O-])cc([N+](=O)[O-])c1O)C(Cc1ccc([N+](=O)[O-])cc1)=NC(=O)c1ccccc1 the results were ROC1-CUL1 inh 7.
For CC(=O)C1C(=O)Oc2c(ccc3ccccc23)C1=O (centres undefined) the results were ROC1-CUL1 inh 40*.
`COc1ccc(S(=O)(=O)Nc2ccc(O)c3ccccc23)cc1` gave ROC1-CUL1 inh -6.
